Most compounds without a hit are left out; they make up all but 1.3% or so of the library.
EPAC2 agonist – EPAC2 (human) agonism; Q8WZA2; EPAC2 activation, biochemical qHTS; response scale: 100% = 6.5 mM cAMP response; Potency, µM (titrated, usually from 154 µM), inactives show top-dose activation, actives largely listed as activators; hit rate 0.079% among 360,000; note: nearly all actives have a fitted effect of over 50% in size
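Fluorescence exchange assay: 100 nM EPAC2 with 250 nM RAP1B-BODIPY-GDP and 50 uM GDP; compounds tested as a concentration-titration series (qHTS). Loss of Rap1-bound BODIPY-GDP fluorescence read at 480/540 nm; data normalized to 6.5 mM cAMP.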
RGS4 inhibitor – blocks human RGS4-accelerated GTP hydrolysis; Transcreener GDP fluorescence polarization, RGS4-accelerated GTP hydrolysis; Potency, µM (series often up to 114 µM), for inactives: at the highest dose activity change, negative = inhibition, hits mostly inhibitors; hit rate 0.039% among 390,000; AID 504845; note: % is set by controls: 0 for no effect and ±100 for the full control effect; nearly all actives have a fitted effect of over 75% in size
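MLSMR compounds (23 nl, pin-transferred) preincubated 10 min at room temperature with a 500nM (2x) first reagent, then RGS4 at 900nM (2x) plus Transcreener GDP mix added; fluorescence polarization (620/688 nm) read before and after 90 min at 30 °C.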
EPAC1 antagonist – EPAC1 (human) antagonism. hit rate 0.14% among 360,000. O95398. AID 720709. EPAC1 GEF assay, Rap1b-BODIPY-GDP exchange fluorescence. Potency, µM (titrated, usually from 115 µM), inactives show at the highest dose activity change, negative = inhibition, usual class: inhibitors;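 note: plate controls were vehicle for no effect and positive control for full effect; nearly all actives have a fitted effect of over 50% in size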
Target sequence (O95398 whole entry, looked up): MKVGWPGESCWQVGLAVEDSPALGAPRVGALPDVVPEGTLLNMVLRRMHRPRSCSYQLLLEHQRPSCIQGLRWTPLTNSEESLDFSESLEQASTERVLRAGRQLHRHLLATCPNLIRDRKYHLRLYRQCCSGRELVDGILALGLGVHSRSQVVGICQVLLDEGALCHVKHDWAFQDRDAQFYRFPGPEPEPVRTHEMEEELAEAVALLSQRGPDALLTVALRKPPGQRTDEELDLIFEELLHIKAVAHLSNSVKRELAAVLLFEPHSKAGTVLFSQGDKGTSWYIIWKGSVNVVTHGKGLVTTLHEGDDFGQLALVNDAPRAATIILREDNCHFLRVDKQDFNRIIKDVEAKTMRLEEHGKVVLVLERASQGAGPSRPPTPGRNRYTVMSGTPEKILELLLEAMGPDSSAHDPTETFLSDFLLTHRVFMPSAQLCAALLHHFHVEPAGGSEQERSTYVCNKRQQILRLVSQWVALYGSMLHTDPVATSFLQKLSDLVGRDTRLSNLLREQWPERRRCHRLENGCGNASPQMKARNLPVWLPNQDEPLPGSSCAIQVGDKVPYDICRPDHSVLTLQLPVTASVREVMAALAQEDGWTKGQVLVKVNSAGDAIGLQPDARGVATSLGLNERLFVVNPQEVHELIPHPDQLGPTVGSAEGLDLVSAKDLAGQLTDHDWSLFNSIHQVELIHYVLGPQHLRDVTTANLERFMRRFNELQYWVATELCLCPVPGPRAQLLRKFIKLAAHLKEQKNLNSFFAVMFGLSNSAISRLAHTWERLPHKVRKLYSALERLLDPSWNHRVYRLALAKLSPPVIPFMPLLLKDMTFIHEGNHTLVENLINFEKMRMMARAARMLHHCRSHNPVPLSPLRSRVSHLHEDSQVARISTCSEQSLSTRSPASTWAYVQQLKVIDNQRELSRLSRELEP
EPAC1 ag – EPAC1 (human) agonism. O95398. EPAC1 agonist qHTS, biochemical assay; response scale: 100% = response to 6.5 mM cAMP. Potency, µM (titrated, usually from 154 µM), for the others: at the highest dose activation, most hits filed as activators. hit rate 0.073% among 360,000; note: nearly all actives have a fitted effect of over 60% in size
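EPAC1 100 nM, Rap1B–BODIPY-GDP 250 nM, unlabeled GDP 50 uM; compound titration; 5 min RT; kinetic read ex480/em540 at 5-min intervals ×30 min; data normalized to 6.5 mM cAMP agonist control.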
BRCA1 expr act – BRCA1 expression activation. hit rate 1.1% among 380,000. Potency, µM (titrated, usually from 46.1 µM), inactives show at the top dose activation, most hits filed as activators. MCF7-BRCA1-FFLuc reporter, luminescence, 48 h; response scale: scaled: vehicle 0%, 10 µM genistein 100%; note: nearly all actives have a fitted effect of over 80% in size
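Luminescence from a BRCA1-driven firefly luciferase in MCF7 cells was the read-out, taken 15 min after substrate addition following 48 h compound exposure at 37 °C. Data were normalized to a 10 microM genistein control and DMSO vehicle.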
EPAC2 antag – EPAC2 (human) antagonism; EPAC2 GEF exchange of Rap1B-BODIPY-GDP, fluorescence; hit rate 0.18% among 360,000; AID 720708; Potency, µM (top dose mostly 114 µM), for the others: top-dose activity, negative = inhibition, actives largely listed as inhibitors; note: % is set by controls: 0 for no effect and ±100 for the full control effect; nearly all actives have a fitted effect of over 45% in size
The depositor's hits bear a star; i = inactive; ? = inconclusive; / = no result given; [ ] = another dose, or the depositor's remark. Calls come from the whole dose curve; as a rule, active = well fitted curve in the direction sought with a large enough effect; inconclusive = small, poorly fitted or top-dose-only effect, or another doubt; inactive = no such curve, though single readings can be large; an effect the other way counts as inactive or inconclusive. Potency is the fitted concentration of half-maximal effect.

SMILES	EPAC2 agonist	RGS4 inhibitor	EPAC1 antagonist	EPAC1 ag	BRCA1 expr act	EPAC2 antag
CCOC(=O)c1ccc(-c2ccc(/C=N/NC(=O)Cc3nnc(N)s3)o2)cc1	-11%	-21%	16%	4%	2.2µM*	8%
O=C1C=CC(=O)c2c(O)c(N3CCN(CCO)CC3)c(Cl)c(O)c21	0%	?	14µM*	-1%	-98%	?
CCCc1ccc(-c2cc(C(=O)NN3CCOCC3)c3ccccc3n2)cc1	-4%	-24%	1%	9%	14µM*	-4%
COc1ccc2cc(-c3ccccc3)c(=O)oc2c1	3%	7%[11.4 µM]	-9%	-22%	?	-12%
CN(C(=O)c1cc2sccc2n1C)C1CCCCC1	-3%	-21%	19%	-1%	6.3µM*	12%
COc1ccc(-n2c(C)cc(/C=C3\SC(=O)NC3=O)c2C)cc1	2%	-23%	?	-12%	11µM*	-1%
CC(=O)c1ccc(NC(=O)CN2CCN(c3ncccn3)CC2)cc1	3%	4%[56.9 µM]	-5%	0%	-21%	8%
COc1cccc(/C=C/C(=O)c2ccc[nH]2)c1	16%	-20%	-8%	-8%	7.9µM*	5%
Cc1cccc(-n2cnc(C(=O)NC3CCCCCC3)c2)n1	-5%	16%[11.4 µM]	7%	1%	10µM*	-6%
COc1ccc(-c2nn(C)c(=O)c3ccccc23)cc1NC(=O)Cn1nc(C)c2ccccc2c1=O	3%	-49%	-18%	-2%	-100%	-7%
CN1CCN(C2=CC3=CC(=C(C#N)C#N)CCC3CC2)CC1 (configuration not stated)	100µM*	-1%	i	28µM*	-31%	213%
Cc1[nH]n(-c2ncc(-c3ccccc3)s2)c(=O)c1C(c1ccc(Cl)cc1)C(C#N)C#N (configuration not stated)	2%	?	50µM*	-9%	-18%	-8%
Nc1c(C(=O)Nc2ccc3c(c2)OCCO3)nnn1Cc1ccccc1Cl	17%	-32%	-17%	11%	?	-16%
CS(=O)c1ccccc1-c1nc(-c2ccc(Cl)cc2)no1 (configuration not stated)	-6%	36%	9%	-3%	11µM*	-12%
CNc1oc(-c2cccs2)nc1C#N	6%	4%	4%	8%	0%	-1%
Cc1nc2c(C(=O)NCc3ccc(F)cc3)c[nH]n2c(=O)c1Cl	2%	24%	-1%	-4%	-16%	?
Cc1ccc2c(c1)NC(=O)CC(c1ccccc1)=N2	0%	5%	-8%	3%	10µM*	4%
COc1ccc(C(=O)COC(=O)c2cc(=O)[nH]c3ccccc23)c(OC)c1	-4%	-1%	-6%	-2%	13µM*	1%
CCS(=O)(=O)n1nc(-c2ccc(Cl)cc2)nc1SCc1ccccc1	20%	-9%	-18%	12%	52%	-13%
Cc1ccccc1NC(=S)N/N=C/c1ccc(O)cc1O	6%	-34%	?	8%	-21%	-10%
COc1ccc(CC(=O)NC2CCN(Cc3nnnn3C(C)(C)C)CC2)cc1OC	0%	7%	-2%	-8%	-1%	3%
CCOC(=S)NC(=O)c1sc2ccccc2c1Cl	3%	-37%	-2%	14%	0%	1%
CCOC(=O)C(Cc1nc(OCc2ccccc2)cc(OCc2ccccc2)n1)=NO	10%	1%	-7%	3%	-59%	-10%
COC1=C/C(=C/c2c(N)n3nc(CC(=O)N4CCCC4)sc3nc2=O)C=CC1=O	11%	23%[11.4 µM]	14%	7%	38%	11%
CN(C)C(=O)c1ccc(COc2ccccc2Br)o1	-2%	-28%	15%	-2%	10µM*	7%
SMILES	EPAC2 agonist	RGS4 inhibitor	EPAC1 antagonist	EPAC1 ag	BRCA1 expr act	EPAC2 antag
O=C1CCC(=O)O1	9%	-3%	-4%	9%	5%	-3%
Cc1ccc(S(=O)(=O)c2nnn3c2nc(NC2CCCCC2)c2sccc23)cc1C	/	14%	/	/	/	/
Cc1ccc2c(=O)c(C(=O)NCc3cccs3)c[nH]c2c1	9%	-14%	5%	-2%	11µM*	0%
O=C(O)CCc1c2ccc(=O)c(O)c-2oc2c(O)c(O)ccc12	/	/	/	/	12%	/
O=C(/C=C/c1cccc2ccccc12)NCCC1=CCCCC1	-7%	42%	-4%	-1%	11µM*	-2%
CN(C(=O)c1cccc(S(=O)(=O)NCc2ccccc2)c1)C1CCCCC1	7%	-29%	3%	6%	-26%	-4%
Cc1ccc(NC(=O)c2cn(-c3ccccc3)nc2-c2ccccc2)cc1	/	6%	/	/	/	/
COc1ccccc1/C=C1\SC(=S)N(NS(=O)(=O)c2ccccc2)C1=O	-5%	-1%	56µM*	5%	-4%	?
Nc1nnc(SCCOc2ccc(Br)cc2)s1	-10%	-12%	8%	4%	11µM*	-2%
CC(Sc1ccccc1F)C(=O)Nc1ccc2c(c1)OCCO2 (configuration not stated)	2%	-1%	9%	2%	11µM*	6%
CCN(CC)c1ccc2cc(S(=O)(=O)c3ccc(Cl)cc3)c(=O)oc2c1	-322%	-14%	126%	89µM*	-25%	254%
C(=N\Nc1nc2ccccc2[nH]1)/c1cccs1	1%	4%	-11%	1%	10µM*	4%
O=C(COc1ccc2ccccc2c1)Nc1cccc(C(=O)Nc2ccccc2C(=O)O)c1	-10%	-39%	45µM*	-9%	25%	-13%
Cc1ccc(NC(=O)Nc2ccc(Cl)c(Cl)c2)nc1	0%	14%	-10%	1%	?	13%
O=[N+]([O-])c1cccc(NC(=S)N2CCOCC2)c1	6%	-6%	9%	-2%	-10%	2%
O=C(Nc1ccc(NC(=O)C2CC2)cc1)c1ccco1	5%	-14%	-3%	-7%	3.2µM*	6%
Cc1cc(C)cc(OCCn2nnc3ccccc32)c1	4%	-15%	8%	2%	11µM*	-29%
Cc1cccc(NC(=O)C(=O)NCC2CCCO2)c1 (configuration not stated)	4%	23%	2%	3%	2.2µM*	3%
Cc1cc(C(=O)COc2cccc([N+](=O)[O-])c2)c(C)n1C1CC1	11%	-15%	-11%	12%	7.1µM*	-14%
Cc1nnc(Sc2cc(NCCO)c([N+](=O)[O-])c3nonc23)s1	-5%	?	-1%	4%	7%	3%
CC(C)(C)c1cc(C(C)(C)C)c2oc(=O)c(-c3nc4ccccc4[nH]3)cc2c1	/	-9%	/	/	/	/
Clc1ccccc1OCCN1CCCCC1	12%	4%	-4%	5%	-2%	-2%
COc1cc2ccccc2cc1C(=O)NC(=S)Nc1ccc(C(=O)O)cc1	14%	-39%	-10%	2%	3%	-6%
O=C(NCCCN1CCCCCC1)c1ccc(CS(=O)(=O)Cc2ccccc2F)o1	-17%	3%	-9%	8%	-4%	6%[57.1 µM]
